Screens as filed in PubChem BioAssay.
Most compounds without a hit are left out; they make up all but 8.1% or so of the library.
KB-3-1 tox: KB-3-1 parental cell cytotoxicity; KB-3-1 viability, CellTiter-Glo ATP luminescence, 72 h; Potency, µM (series often up to 46.1 µM), hits mostly cytotoxic; hit rate 1.4% among 400,000; also: % is scaled to controls: 0 for no effect and ±100 for the full control effect; nearly all actives have a fitted effect of over 60% in size
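Cytotoxicity measured as CellTiter-Glo luminescence after 72 h at 37 C. Compound titrations were pinned onto drug-naive KB-3-1 parental adenocarcinoma cells grown in DMEM with 10% FBS, and normalized data fitted to concentration-response curves.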
MCF10A rerep: inducers of DNA re-replication in MCF 10A breast cells; Potency, µM (titrated, usually from 46.1 µM), without a hit: top-dose activity, positive = re-replication, most hits filed as activators; AID 624296; MCF 10A DNA re-replication, Hoechst nuclear intensity, 48 h; hit rate 2.9% among 350,000; also: % of control where 0% means no effect; nearly all actives have a fitted effect of over 50% in size
ELG1 DNA repair: ELG1-dependent DNA repair inhibition | HEK293T ELG1-luciferase reporter, luminescence, 16 h; DNA damage induced by 5-fluorouridine | Potency, µM (series often up to 46.1 µM), for inactives: at the highest dose activity change, negative = inhibition, usual class: inhibitors | hit rate 2.3% among 330,000 | AID 504467; also: % is scaled to controls: 0 for no effect and ±100 for the full control effect; nearly all actives have a fitted effect of over 55% in size
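Reporter activity after DNA damage by 5-fluorouridine is monitored. Compound-treated cells incubate 16 hr at 37 °C, then ONE-Glo is added for 30 min before luminescence reading.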
KB-V1 MDR tox: KB-V1 MDR subline cytotoxicity; KB-V1 MDR cells viability, CellTiter-Glo, 72 h; Potency, µM (doses to about 46.1 µM), hits mostly cytotoxic; hit rate 3.4% among 400,000; AID 1347076; also: % is scaled to controls: 0 for no effect and ±100 for the full control effect; nearly all actives have a fitted effect of over 60% in size
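Luminescent ATP read-out (CellTiter-Glo, 10 min) measures survival of drug-selected KB-V1 MDR cells after 72 h, 37 degrees C compound exposure. Medium: phenol-red-free DMEM, 10% FBS. Values from fitted concentration-response curves.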
SW480 rerep: induces DNA re-replication in SW480 colon adenocarcinoma cells; Potency, µM (series often up to 46.1 µM), for the others: at the highest dose re-replication activation, usual class: activators; hit rate 1.8% among 340,000; SW480 DNA re-replication, Hoechst DNA content imaging, 48 h; also: % of control where 0% means no effect; nearly all actives have a fitted effect of over 55% in size
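Readout is total intensity of Hoechst-stained nuclei, excited at 405 nm and collected at 500-530 nm. Compound treatment lasted 48 hr at 37 C in 5% CO2 before staining.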
An asterisk follows results filed as active; [ ] = dose if it differs, or a comment. Calls follow the shape of the dose curve; as a rule, active = well fitted curve in the direction sought with a large enough effect; inconclusive = small, poorly fitted or top-dose-only effect, or another doubt; inactive = no such curve, though single readings can be large; an effect the other way counts as inactive or inconclusive. Potency is read from the fitted curve at half-maximal effect.

How did CCOC(=O)C1CCCN(C(=O)c2cc(-c3ccc(C)cc3)on2)C1 (stereo unspecified) do in these assays?
KB-3-1 tox: inactive; MCF10A rerep: 1.7%; ELG1 DNA repair: inconclusive; KB-V1 MDR tox: inactive; SW480 rerep: -6.5%

What do the screens show for `Cc1[nH]n(-c2ccccc2)c(=O)c1C(C[N+](=O)[O-])c1ccc(Cl)cc1` (stereo unspecified)?
KB-3-1 tox: inactive; MCF10A rerep: inconclusive; ELG1 DNA repair: -7.0%; KB-V1 MDR tox: inactive; SW480 rerep: 16.4µM*

How did C#CCOc1c(Cl)cc(/C=N/O)cc1OC do in these assays?
KB-3-1 tox: inactive; MCF10A rerep: 6.7%; ELG1 DNA repair: inconclusive; KB-V1 MDR tox: inactive; SW480 rerep: -2.7%

Results for O=C(COC(=O)Cc1ccccc1[N+](=O)[O-])NCc1ccc(Cl)cc1 ?
KB-3-1 tox: inactive; MCF10A rerep: -7.1%; ELG1 DNA repair: 3.2%; KB-V1 MDR tox: inconclusive; SW480 rerep: 0.8%

Results for CC1(c2ccc(Cl)cc2)NC(=O)N(CC(=O)NCCC2=CCCCC2)C1=O (stereo unspecified) ?
KB-3-1 tox: inactive; MCF10A rerep: 16.8%; ELG1 DNA repair: 3.2%; KB-V1 MDR tox: inconclusive; SW480 rerep: 0.164µM*

What do the screens show for `CCOC(=O)N1CCN(CCC(=O)c2ccc(Br)cc2)CC1`?
KB-3-1 tox: inactive; MCF10A rerep: inconclusive; ELG1 DNA repair: 14.5%; KB-V1 MDR tox: inactive; SW480 rerep: inconclusive

Results for COc1ccc(C(=O)C2CCN(C(=O)Nc3ccc(C)cc3)CC2)cc1 ?
KB-3-1 tox: inactive; MCF10A rerep: 16.1%; ELG1 DNA repair: -5.5%; KB-V1 MDR tox: inconclusive; SW480 rerep: -4.7%

What do the screens show for `O=C(COc1cccnc1[N+](=O)[O-])Nc1ccccc1Sc1ccccc1`?
KB-3-1 tox: inactive; MCF10A rerep: 13.1%; ELG1 DNA repair: 13.9%; KB-V1 MDR tox: 13µM*; SW480 rerep: -8.4%

What do the screens show for `CC(=O)c1c(C)[nH]c(C(=O)CSc2nnc(NC3CC3)s2)c1C`?
KB-3-1 tox: inactive; MCF10A rerep: -0.5%; ELG1 DNA repair: inconclusive; KB-V1 MDR tox: inactive; SW480 rerep: -6.8%

What do the screens show for `CCN1CCN(c2nc(SC)nc3sc4c(c23)CC(C)(C)OC4)CC1`?
KB-3-1 tox: inactive; MCF10A rerep: 1.2%; ELG1 DNA repair: 10.0%; KB-V1 MDR tox: 8.2µM*; SW480 rerep: -3.6%

Results for Cn1c(=O)c2c(nc(NCCCN3CCOCC3)n2Cc2cccc(Cl)c2)n(C)c1=O ?
KB-3-1 tox: inactive; MCF10A rerep: 2.7%; ELG1 DNA repair: -0.9%; KB-V1 MDR tox: inactive; SW480 rerep: -2.9%

Results for CCOc1ccc(-c2nnc(SCC(=O)Nc3ccc4c(c3)c3ccccc3n4CC)n2N)cc1 ?
KB-3-1 tox: inactive; MCF10A rerep: 10.3µM*; ELG1 DNA repair: -25.1%; KB-V1 MDR tox: inactive; SW480 rerep: inconclusive

What do the screens show for `Nc1nnn(-c2ccccc2)c1-c1ccccc1`?
KB-3-1 tox: inactive; MCF10A rerep: -0.8%; KB-V1 MDR tox: inactive; SW480 rerep: 14.6µM*

What do the screens show for `CCCN1CCC(NC(=O)CCc2nnc(-c3ccccc3)o2)CC1`?
KB-3-1 tox: inactive; MCF10A rerep: -3.0%; ELG1 DNA repair: 12.5%; KB-V1 MDR tox: inactive; SW480 rerep: -15.2%

Results for CCN(CC)c1ccc(C(=O)OCC(=O)N(C)Cc2ccccc2)cc1 ?
KB-3-1 tox: inactive; MCF10A rerep: 17.9%; ELG1 DNA repair: -9.9%; KB-V1 MDR tox: inconclusive; SW480 rerep: -1.6%

Results for CC(C)CC1(C(=O)NCc2cc(F)cc(C(F)(F)F)c2)C=CCN1C(=O)c1ccccc1 (stereo unspecified) ?
KB-3-1 tox: inactive; MCF10A rerep: 1.46µM*; ELG1 DNA repair: -11.4%; KB-V1 MDR tox: inactive; SW480 rerep: 8.1%

Results for COc1ccc2oc(C(=O)N3CCN(C/C=C/c4ccccc4)CC3)c(C)c2c1 ?
KB-3-1 tox: inactive; MCF10A rerep: 23.1µM*; ELG1 DNA repair: inconclusive; KB-V1 MDR tox: inactive; SW480 rerep: 2.8%

How did CN(c1ccccc1)S(=O)(=O)c1cccc(C(=O)Nc2ccc3c(c2)CCC3)c1 do in these assays?
KB-3-1 tox: inconclusive; MCF10A rerep: -21.2%; ELG1 DNA repair: 14.6µM*; KB-V1 MDR tox: 5.8µM*; SW480 rerep: inconclusive

Results for Oc1ccc(N=Nc2cccc(C(F)(F)F)c2)cc1C=Nc1ccc(N2CCOCC2)cc1 ?
KB-3-1 tox: inactive; MCF10A rerep: 5.8µM*; ELG1 DNA repair: -15.9%; KB-V1 MDR tox: inactive; SW480 rerep: inconclusive

Results for Cn1nc(-c2ccncc2)nc2c(=O)n(C)c(=O)nc1-2 ?
KB-3-1 tox: 1.84µM*; KB-V1 MDR tox: inconclusive

How did O=C(Nc1nc(COc2ccccc2)cs1)c1ccccc1F do in these assays?
KB-3-1 tox: inactive; MCF10A rerep: -0.8%; ELG1 DNA repair: inconclusive; KB-V1 MDR tox: inactive; SW480 rerep: -4.5%

How did COCCn1c(SCC(=O)c2c[nH]c3ccccc23)nnc1-c1ccncc1 do in these assays?
KB-3-1 tox: inactive; MCF10A rerep: 1.0%; ELG1 DNA repair: 0.2%; KB-V1 MDR tox: inactive; SW480 rerep: -2.4%

How did Cc1ccc(N2CCN(C(=O)CNS(=O)(=O)c3ccc(Br)s3)CC2C)cc1 (stereo unspecified) do in these assays?
KB-3-1 tox: inconclusive; MCF10A rerep: inconclusive; ELG1 DNA repair: -30.5%; KB-V1 MDR tox: 2.31µM*; SW480 rerep: -6.3%

Results for COC(=O)C(CC(=O)c1ccc(C)cc1)n1nc(C)cc1C (stereo unspecified) ?
KB-3-1 tox: inactive; MCF10A rerep: -13.7%; ELG1 DNA repair: 15.1%; KB-V1 MDR tox: inactive; SW480 rerep: -0.6%

Results for CC1CCCCC1N1CN=C(Nc2nc3ccccc3s2)NC1 (stereo unspecified) ?
KB-3-1 tox: inactive; MCF10A rerep: 6.0%; ELG1 DNA repair: -3.7%; KB-V1 MDR tox: 18.4µM*; SW480 rerep: -0.2%

What do the screens show for `CCN1CCN(S(=O)(=O)c2ccc(Cl)c(C(=O)Nc3ccccc3N3CCCC3)c2)CC1`?
KB-3-1 tox: inactive; MCF10A rerep: inconclusive; ELG1 DNA repair: -15.3%; KB-V1 MDR tox: inactive; SW480 rerep: 6.51µM*

How did COc1ccc(-c2noc(CSc3nc(-c4ccccc4)cc(=O)[nH]3)n2)cc1OC do in these assays?
KB-3-1 tox: inactive; MCF10A rerep: inconclusive; ELG1 DNA repair: -3.7%; KB-V1 MDR tox: inactive; SW480 rerep: -4.3%

How did COc1cc(OC)cc(C(=O)N[C@H](C(=O)Nc2nc(-c3ccc(OC)c(OC)c3)cs2)C(C)C)c1 do in these assays?
KB-3-1 tox: inconclusive; MCF10A rerep: inconclusive; ELG1 DNA repair: 20.6µM*; KB-V1 MDR tox: inconclusive; SW480 rerep: 5.4%
